In PubChem BioAssay:

Assays:
[1] = system: Human papillomavirus type 1a protein E7 (residues 44-93); experiment: HPV1a E7 fragment binders on microarrays, primary screen, biochemical, small-molecule microarray, residues 44-93, 635 nm fluorescence (AID 1108); settings: small-molecule microarray binding, fluorescence 635 nm; higher = more signal;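 note: E7 fragment applied at 1 µg/mL in TBST for 1 h at 4 C; score combines spot fluorescence with its signal to noise ratio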
[2] = modulators of HCV replicon luciferase signal, primary screen, HCV replication inhibitor project, Huh7 cells, luciferase reporter (AID 1109); settings: 48 h, higher = more signal;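 note: huh7 hepatoma cells harbouring a luciferase neomycin HCV replicon reporter; luciferase luminescence as measure of HCV replicon replication; test concentration not given here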
[3] = target: Left-right determination factor 2 (Homo sapiens) (UniProt O00292); experiment: LEFTY2 binders on small-molecule microarrays, primary screen, biochemical, small-molecule microarray, 635 nm fluorescence scan (AID 1110); settings: LEFTY2 binding, higher = more signal
[4] = target: Calmodulin-1 (Homo sapiens) (UniProt P0DP23); experiment: CALM1 binders on microarrays, EGTA buffer, profiling panel, biochemical, small-molecule microarray, Cy5-labelled CALM1 (AID 1111); settings: Cy5-CALM1 binding fluorescence, higher = more signal;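 note: labelled calmodulin applied in Tris saline Tween buffer holding calcium plus EGTA and DTT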
[5] = target: Calmodulin-1 (Homo sapiens) (UniProt P0DP23); experiment: calcium-bound CALM1 binders on microarrays, profiling panel, artefact control for SMM control-protein annotation, biochemical, small-molecule microarray, Cy5-labelled CALM1, plus calcium (AID 1112); settings: Cy5-CALM1 binding fluorescence, higher = more signal;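 note: score merges spot fluorescence with signal to noise from triplicate slides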
[6] = small-molecule microarray binders of probe aWnt5a, primary screen, biochemical, biotinylated probe, 635/667 nm fluorescence (AID 1113); settings: higher = more signal;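 note: score merges 667 nm fluorescence intensity with signal-to-noise per printed feature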
[7] = small-molecule microarray binders of probe aShh, primary screen, biochemical, biotinylated probe, 635/667 nm fluorescence (AID 1114); settings: higher = more signal;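 note: probe is biotin-labelled aShh protein from a stem cell growth factor screen; measures binding of labelled protein to compounds printed on the slide; score merges feature fluorescence at 667 nm with signal-to-noise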
[8] = small-molecule microarray binders of probe aNog, primary screen, biochemical, biotinylated probe, 635/667 nm fluorescence (AID 1115); settings: higher = more signal;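 note: probe is biotinylated aNog protein used at 0.15 µg/mL for 1 h at 4 C; z-score combines 667 nm fluorescence of each spot with its signal to noise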
[9] = target: Torsin-1A-interacting protein 1 (Homo sapiens) (UniProt Q5JTV8); experiment: LAP1 binders from COS7 cell lysate, primary screen, small-molecule microarray, 635/667 nm fluorescence (AID 1116); settings: COS7-hLAP1 lysate binding, 635 nm fluorescence, higher = more signal
[10] = target: Alpha-bungarotoxin (Bungarus multicinctus) (UniProt P60615); experiment: alpha-bungarotoxin binders on microarray, profiling panel, artefact control for SMM control protein annotation, biochemical, small-molecule microarray, Alexa647 label, 635/667 nm fluorescence (AID 1117); settings: alpha-BTX-A647 binding fluorescence, higher = more signal
Sequence of Alpha-bungarotoxin (Bungarus multicinctus) (P60615 whole entry, looked up): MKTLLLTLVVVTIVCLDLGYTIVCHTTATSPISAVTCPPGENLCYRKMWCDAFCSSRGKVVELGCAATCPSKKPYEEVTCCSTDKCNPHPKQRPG

Sequence of Left-right determination factor 2 (Homo sapiens) (O00292 whole entry, looked up): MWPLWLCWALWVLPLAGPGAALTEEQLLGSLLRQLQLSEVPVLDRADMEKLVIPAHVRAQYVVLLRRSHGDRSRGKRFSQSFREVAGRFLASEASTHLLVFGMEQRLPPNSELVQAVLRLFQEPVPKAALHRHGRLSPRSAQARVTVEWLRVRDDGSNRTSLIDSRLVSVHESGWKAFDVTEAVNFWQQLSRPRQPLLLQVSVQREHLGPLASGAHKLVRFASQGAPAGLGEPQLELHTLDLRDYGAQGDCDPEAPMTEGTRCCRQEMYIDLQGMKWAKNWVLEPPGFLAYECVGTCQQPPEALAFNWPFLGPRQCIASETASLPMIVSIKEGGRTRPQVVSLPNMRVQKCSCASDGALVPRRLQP
Sequence of Torsin-1A-interacting protein 1 (Homo sapiens) (Q5JTV8 whole entry, looked up): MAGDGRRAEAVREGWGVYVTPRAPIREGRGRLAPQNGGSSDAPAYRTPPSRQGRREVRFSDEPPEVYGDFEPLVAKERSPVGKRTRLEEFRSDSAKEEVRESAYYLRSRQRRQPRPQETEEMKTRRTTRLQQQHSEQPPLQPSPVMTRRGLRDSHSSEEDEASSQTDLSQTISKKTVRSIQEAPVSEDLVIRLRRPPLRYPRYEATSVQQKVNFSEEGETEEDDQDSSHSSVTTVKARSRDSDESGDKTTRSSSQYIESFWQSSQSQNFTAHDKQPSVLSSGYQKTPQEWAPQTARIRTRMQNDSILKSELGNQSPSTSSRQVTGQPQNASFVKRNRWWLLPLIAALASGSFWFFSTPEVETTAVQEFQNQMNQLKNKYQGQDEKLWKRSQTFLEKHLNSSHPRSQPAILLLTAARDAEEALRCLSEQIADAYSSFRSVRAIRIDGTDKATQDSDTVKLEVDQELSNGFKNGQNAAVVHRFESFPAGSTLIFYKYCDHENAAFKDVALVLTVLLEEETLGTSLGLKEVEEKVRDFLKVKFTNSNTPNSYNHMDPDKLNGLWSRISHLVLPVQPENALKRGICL

| Compound | composite z-score [1] | z-score [2] | composite z-score [3] | composite z-score [4] | composite z-score [5] | composite z-score [6] | composite z-score [7] | composite z-score [8] | composite z-score [9] | composite z-score [10] |
| --- | --- | --- | --- | --- | --- | --- | --- | --- | --- | --- |
| COCCCNC(=O)[C@@]1(Cc2ccccc2I)c2ccccc2C(=O)N(Cc2ccccc2C(F)(F)F)[C@H]1c1ccc(CO)cc1 | 1.1 | -0.594 | -2.26 | -0.285 | -0.664 | -0.136 | -0.0848 | 0.2 | -0.0065 | -0.458 |
| CCCCN1CC=CC23O[C@@H]4C=CCCOC(=O)C4[C@H]2C(=O)N(CCO)[C@@H]3C1=O (stereo not given in full) | -0.548 | -0.161 | -1.02 | -0.555 | -0.436 | -0.298 | 0.149 | -0.249 | -0.997 | -0.363 |
| CCOC(=O)C1=CCC(c2cccn2C(=O)OC(C)(C)C)N(S(=O)(=O)c2ccc(C)cc2)C1 (stereo not given) | 0.18 | -3.94 | 0.379 | 0.864 | 0.439 | -0.104 | 0.428 | 1.21 | 1.52 | 2.21 |
| O=C1c2ccccc2[C@@]2(Cc3ccccc3N(CC(F)(F)F)C2=O)[C@H](c2ccc(CO)cc2)N1Cc1ccccc1 | -0.143 | -1.22 | 0.2 | -0.469 | 0.457 | 0.0371 | 0.0178 | -0.238 | -0.131 | -0.0056 |
| COC(=O)C(CC#Cc1ccc2c(c1)[C@]1(C(=O)N2)[C@H](C(=O)N2CCCCCCC2)[C@H]2C(=O)O[C@H](c3ccccc3)[C@H](c3ccccc3)N2[C@@H]1c1ccc(OCCO)cc1)C(=O)OC | 1.55 | -1.57 | 1.76 | 3.07 | 1.68 | 1.63 | 3.53 | 3.7 | 6.05 | 4.36 |
| C=C(CCCC)C(=O)CC[C@H](OC(=O)c1ccccc1-c1ccccc1C(=O)O)c1cccc(OCCO)c1 | -0.109 | -1.92 | 0.0292 | -0.268 | -0.832 | -0.13 | -0.0866 | -0.318 | 0.206 | -0.0274 |
| COc1ccc(CCNC(=O)[C@@]2(c3ccc([N+](=O)[O-])cc3)CC(=O)N(C3CCCCC3)[C@@H]2c2ccc(CO)cc2I)cc1 | 0.535 | -2.57 | 0.497 | 0.529 | 0.113 | -0.0643 | 0.108 | 0.639 | 0.733 | 0.201 |
| COC(=O)[C@@]1(Cc2ccc(F)cc2)[C@@H]2C(=CC(=O)[C@H]2CC(=O)C(=O)N2CCCC2)CN1C(=O)c1ccccc1 | 1.47 | -2.78 | 0.643 | 1.38 | -0.24 | 0.625 | 0.761 | 2.06 | 1.25 | 0.683 |
| C=CCOC(=O)[C@@H]1[C@H]2C(=O)O[C@H](c3ccccc3)[C@H](c3ccccc3)N2[C@H](c2ccc(OCCOC(=O)[C@@H]3C[C@@H]4C(=O)N[C@@H](CC(C)C)C(=O)N4[C@@H]3c3ccc(O)cc3)cc2)[C@@]12C(=O)Nc1ccc(I)cc12 | 1.39 | -0.432 | 1.26 | 0.751 | 0.289 | -0.263 | -0.0793 | 1.12 | -0.107 | 1.44 |
| COc1ccc(C#Cc2ccc3c(c2)[C@]2(C(=O)N3)[C@H](c3ccccc3OCCO)N3[C@H](c4ccccc4)[C@H](c4ccccc4)OC(=O)[C@H]3[C@@H]2C(=O)NC[C@H](O)c2ccccc2)cc1 | 1.32 | -2.93 | 1.02 | 1.11 | -0.127 | -0.0846 | -0.16 | -0.479 | 1.01 | 1.26 |
| O=C1OCC=C[C@H]2OC34C=CCN(Cn5nnc6ccccc65)C(=O)[C@H]3N(CCO)C(=O)[C@@H]4[C@@H]12 (stereo not given in full) | 0.316 | -0.105 | -1.41 | -0.157 | 0.62 | -0.148 | -0.0192 | 0.0963 | -0.0193 | -2.05 |
| C=CCNC(=O)[C@@H]1[C@H]2C(=O)O[C@H](c3ccccc3)[C@H](c3ccccc3)N2[C@H](c2ccc(OCCO)cc2)[C@@]12C(=O)N(C(=O)OCCOC)c1ccccc12 | 1.11 | -0.945 | 0.47 | 0.789 | 0.132 | -0.096 | 0.0639 | -0.103 | 1.58 | 1.04 |
| COCCOC(=O)N1C(=O)[C@@]2(c3cc(C#CCNC(N)=O)ccc31)[C@H](C(=O)Nc1nc3ccccc3s1)[C@H]1C(=O)O[C@H](c3ccccc3)[C@H](c3ccccc3)N1[C@@H]2c1ccc(O)cc1 | 1.2 | -1.21 | 0.23 | 0.68 | 0.575 | -0.124 | 0.0483 | -0.314 | 0.618 | 1.6 |
| COCCOC(=O)N1C(=O)[C@@]2(c3cc(C#CCC(C(=O)OC)C(=O)OC)ccc31)[C@H](c1ccc(O)cc1)N1[C@H](c3ccccc3)[C@H](c3ccccc3)OC(=O)[C@H]1[C@@H]2C(=O)N1CCc2cc(OC)c(OC)cc2C1 | 0.438 | -0.284 | 1.04 | 0.505 | 0.781 | 0.0215 | 0.0898 | -0.366 | 1.54 | 1.36 |
| O=C1O[C@H](c2ccccc2)[C@H](c2ccccc2)N2[C@H]1[C@@H](C(=O)N1CCN(c3ncccn3)CC1)[C@]1(C(=O)Nc3ccc(C#CC4(O)CCCCCC4)cc31)[C@H]2c1ccc(O)cc1 | 1.07 | -0.317 | 0.15 | 1.14 | 0.792 | -0.0037 | 0.106 | -0.0496 | 0.679 | 2.18 |
| C=C[C@H](OC)[C@@H](O)c1ccc(OC)c(O)c1 | -1.25 | 0.622 | -1.77 | -1.06 | -0.597 | -0.0981 | -0.0035 | -0.326 | -0.435 | -0.646 |

| Compound | composite z-score [1] | z-score [2] | composite z-score [3] | composite z-score [4] | composite z-score [5] | composite z-score [6] | composite z-score [7] | composite z-score [8] | composite z-score [9] | composite z-score [10] |
| --- | --- | --- | --- | --- | --- | --- | --- | --- | --- | --- |
| O=C1OC[C@@H](c2ccccc2)n2cc(/C=C/c3ccccc3)cc21 | 0.06 | -0.18 | -0.623 | -0.638 | -1.27 | -0.197 | -0.0709 | -0.367 | -0.948 | 0.45 |
| CC(=O)NCCCC[C@@H]1NC(=O)[C@H]2C[C@@H](C(=O)O)[C@@H](c3cccc(OCCO)c3)N2C1=O | 1.11 | -1.14 | 0.978 | 0.0626 | -0.767 | 0.27 | 0.588 | 1.51 | 1.53 | 1.49 |
| Cc1ccc(S[C@]2(C(=O)NC(C)C)CC(=O)N(Cc3ccccc3)[C@@H]2c2ccc(CO)cc2)cc1 | -0.905 | -1.36 | -1.82 | -0.0379 | 0.175 | -0.124 | -0.2 | 0.0258 | -0.142 | 0.329 |
| [N-]=[N+]=NCc1ccccc1C[C@]1(C(=O)N2CCCCC2)COC(c2ccc(OCCCO)cc2)=N1 | 0.288 | -2.57 | 0.227 | 0.103 | -0.171 | -0.255 | 0.262 | -0.694 | 2.29 | 0.49 |
| C=C1C(=O)C=C2CN(C(=O)c3ccccc3)[C@@](Cc3ccc(F)cc3)(C(=O)OC)[C@@H]12 | 1.39 | -3.68 | -0.406 | 2.19 | 1.08 | 0.177 | -0.0626 | 1.99 | 0.952 | 1.85 |
| COC(=O)[C@@]1(Cc2ccc(OC)cc2)[C@@H]2[C@@H](CC(=O)[C@H]2CC(=O)C(=O)N(C)C)CN1C(=O)c1ccccc1 | 1.42 | -2.35 | 0.243 | 2.66 | 1.51 | 0.346 | 2.46 | 0.899 | 1.51 | 1.67 |
| CCOC(=O)C[C@H]1[C@H](OC(=O)c2ccccc2-c2ccccc2)[C@@H](NC(=O)CC(C)C)c2cc(OCCCO)ccc2N1C(=O)c1ccccc1 | 0.0819 | -0.783 | 0.466 | -0.0923 | -0.497 | -0.124 | -0.289 | -0.189 | 0.222 | 0.23 |
| CC(C)N1C(=O)[C@@]2(Cc3ccccc31)c1ccccc1C(=O)N(Cc1ccccc1)[C@H]2c1ccc(CO)cc1 | 0.256 | -0.656 | 0.159 | -0.439 | -0.445 | -0.124 | -0.64 | -0.218 | 0.0896 | 0.648 |
| C#CCN(C(=O)OC(C)(C)C)[C@H](CO)c1ccccc1 | 0.486 | 0.712 | 0.353 | -0.528 | -0.964 | -0.18 | -0.138 | -0.141 | 0.391 | 0.0876 |
| CO[C@H]1O[C@H](CO)[C@@H](OC(=O)Nc2ccccc2)[C@@H]2OC(=O)[C@@H](Cc3ccccc3)C/C=C/C[C@H](Cc3ccccc3)C(=O)O[C@@H]12 | 0.779 | -0.897 | -0.152 | -0.0442 | -0.845 | -0.0721 | -0.154 | -0.125 | 0.235 | 0.224 |
| O=C1NC(=O)C2C1C=CC(C(O)C(c1ccccc1)c1ccccc1)N2Nc1ccccn1 (stereo not given) | -1.31 | -0.246 | 0.702 | -0.67 | 0.295 | 0.278 | -0.119 | 0.328 | 1.63 | -0.143 |
| CN1C(=O)C2C=CC(C(O)c3ccc([N+](=O)[O-])cc3)N(Nc3ccccc3)C2C1=O (stereo not given) | 1.41 | 0.514 | -0.258 | 2.04 | 0.843 | 0.0968 | 1.01 | 1.53 | 0.0788 | 1.44 |
| COCCOC(=O)N1C(=O)[C@@]2(c3cc(C#CC4=CCCCC4)ccc31)[C@H](c1ccc(O)cc1)N1[C@H](c3ccccc3)[C@H](c3ccccc3)OC(=O)[C@H]1[C@@H]2C(=O)N1CCc2cc(OC)c(OC)cc2C1 | 1.06 | -0.993 | -0.231 | 1.12 | 0.516 | -0.0332 | 0.0796 | 0.453 | 2.23 | 0.924 |
| [N-]=[N+]=Nc1ccccc1C[C@]1(C(=O)N2CCCCC2)N=C(c2ccc(OCCCO)cc2)O[C@H]1c1ccccc1 | -0.0987 | -2.42 | 0.0344 | 1.8 | 0.727 | 0.0101 | 0.202 | -0.544 | 0.824 | 1.93 |
| O=C1O[C@H](c2ccccc2)[C@H](c2ccccc2)N2[C@H]1[C@@H](C(=O)Nc1nc3ccccc3s1)[C@]1(C(=O)Nc3ccccc31)[C@H]2c1ccccc1OCCO | 1.39 | -2.72 | 0.364 | 2.01 | 0.736 | -0.0405 | -0.0289 | -0.501 | 2.27 | 1.69 |
| COCCOC(=O)N1C(=O)[C@@]2(c3cc(C#CCNC(N)=O)ccc31)[C@H](C(=O)N1CCN(c3ncccn3)CC1)[C@H]1C(=O)O[C@H](c3ccccc3)[C@H](c3ccccc3)N1[C@@H]2c1ccc(O)cc1 | -0.381 | 0.894 | -1.67 | -0.777 | -0.686 | -0.408 | -0.461 | -0.294 | -0.92 | 0.165 |
